Data from PubChem BioAssay AID1159580 (chemical genetic matrix, 2015).
Values joined by “and” are separate entries in the source; they are usually repeats but may differ in a detail not shown here. Identical values can stand only once. In all, about 5,500 compounds went through this assay and about 2,000 (36%) were called active. Inconclusive results (about 18%) are left out. Cut-off read from the data, not from the text of the source: active = normalized growth mostly below about 0.91 (no sharp cut-off); inconclusive = no clear call, values can overlap the other calls; inactive = mostly above about 0.92. The list shows a part of the results.

Test: chemical genetic growth profiling, strain panel (AID 1159580);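 note: tested at 20 µM; growth read once vehicle control cultures reached saturation at 30 °C; 1 = growth at the plate median or of vehicle wells; lower values mean less growth of the strain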
Conditions: S. cerevisiae deletion strains, growth OD

Measured: normalized growth

CC(C)Cn1c(=O)n(C)c(=O)c2[nH]cnc21
inactive: locus YAL013W, strain DEP1, stronger effect = lower value 0.999 | locus YAL021C, strain ccr4, stronger effect = lower value 1.03 and 0.994 | locus YAL026C, strain drs2, stronger effect = lower value 1 and 1.03 | locus YAL030W, strain snc1, stronger effect = lower value 0.99 and 1 | locus YAL040C, strain CLN3, stronger effect = lower value 0.982 | locus YBL061C, strain skt5, stronger effect = lower value 0.992 and 1.02 | locus YBR009C, strain hhf1, stronger effect = lower value 1.01 and 0.995 | locus YBR021W, strain FUR4, stronger effect = lower value 0.966 | locus YBR023C, strain chs3, stronger effect = lower value 1 and 1.01 | locus YBR171W, strain sec66, stronger effect = lower value 0.998 and 1.03 | locus YBR229C, strain ROT2, stronger effect = lower value 0.982 | locus YBR231C, strain swc5, stronger effect = lower value 0.989 and 1.01 | locus YBR279W, strain paf1, stronger effect = lower value 0.996 and 1 | locus YCL011C, strain gbp2, stronger effect = lower value 1.01 and 1 | locus YCL016C, strain dcc1, stronger effect = lower value 0.984 and 0.981 | locus YCL029C, strain bik1, stronger effect = lower value 0.984 | locus YCL061C, strain MRC1 (second series), stronger effect = lower value 0.984 | locus YCL061C, strain MRC1, stronger effect = lower value 1 | locus YCL069W, strain vba3, stronger effect = lower value 1 | locus YCR088W, strain abp1, stronger effect = lower value 1 and 1.01 | locus YDL005C, strain med2, stronger effect = lower value 1 and 1.01 | locus YDL035C, strain GPR1, stronger effect = lower value 1.01 | locus YDL040C, strain nat1, stronger effect = lower value 0.988 and 1.01 | locus YDL074C, strain BRE1, stronger effect = lower value 1.03 | locus YDL101C, strain DUN1, stronger effect = lower value 0.984 | locus YDL134C, strain PPH21, stronger effect = lower value 0.991 | locus YDL185W, strain tfp1, stronger effect = lower value 0.988 | locus YDL192W, strain arf1, stronger effect = lower value 0.996 | locus YDR001C, strain nth1, stronger effect = lower value 1 and 1.01 | locus YDR069C, strain doa4, stronger effect = lower value 0.987 and 1.02 | locus YDR101C, strain arx1, stronger effect = lower value 0.989 | locus YDR137W, strain rgp1, stronger effect = lower value 0.976 and 0.984 | locus YDR150W, strain NUM1, stronger effect = lower value 0.998 and 0.994 | locus YDR159W, strain sac3, stronger effect = lower value 0.965 and 1.04 | locus YDR162C, strain NBP2, stronger effect = lower value 1.03 | locus YDR195W, strain ref2 0.969 and 0.994 | locus YDR297W, strain sur2, stronger effect = lower value 0.987 and 1 | locus YDR318W, strain mcm21, stronger effect = lower value 0.974 | locus YDR334W, strain swr1, stronger effect = lower value 1.04 and 1.03 | locus YDR335W, strain msn5, stronger effect = lower value 1.01 | locus YDR363W, strain ESC2, stronger effect = lower value 0.991 | locus YDR388W, stronger effect = lower value 0.985 | locus YDR392W, strain spt3, stronger effect = lower value 1 and 0.935 | locus YDR502C, strain sam2, stronger effect = lower value 0.997 | locus YEL003W, strain gim4, stronger effect = lower value 1.02 | locus YEL037C, strain rad23, stronger effect = lower value 1.02 and 1.01 | locus YEL061C, strain CIN8 (second series), stronger effect = lower value 1.03 and 1 | locus YEL061C, strain CIN8, stronger effect = lower value 0.995 | locus YER002W, strain NOP16, stronger effect = lower value 0.994 | locus YER015W, strain faa2, stronger effect = lower value 1.01 and 1 | locus YER016W, strain bim1, stronger effect = lower value 0.987 and 1.01 | locus YER110C, stronger effect = lower value 0.977 | locus YER111C, strain swi4, stronger effect = lower value 0.977 and 1.02 | locus YER155C, strain BEM2 (second series), stronger effect = lower value 1.01 | locus YER155C, strain BEM2, stronger effect = lower value 0.984 | locus YER167W, strain BCK2, stronger effect = lower value 0.964 | locus YFR010W, strain ubp6, stronger effect = lower value 1.01 and 1.03 | locus YGL078C, strain dbp3, stronger effect = lower value 0.992 | locus YGL086W, strain mad1, stronger effect = lower value 0.951 | locus YGL167C, strain pmr1, stronger effect = lower value 0.995 and 1.01 | locus YGL173C, strain kem1, stronger effect = lower value 1 and 1.02 | locus YGL227W, strain vid30, stronger effect = lower value 0.973 and 1.01 | locus YGL240W, strain doc1, stronger effect = lower value 1.02 and 1.03 | locus YGL248W, strain PDE1, stronger effect = lower value 0.984 | locus YGL253W, strain hxk2, stronger effect = lower value 1.01 and 1.04 | locus YGR078C, strain PAC10, stronger effect = lower value 1.03 | locus YGR135W, strain pre9, stronger effect = lower value 0.998 | locus YGR229C, strain SMI1, stronger effect = lower value 1 | locus YGR252W, strain gcn5, stronger effect = lower value 0.955 | locus YHR013C, strain ard1, stronger effect = lower value 0.972 and 0.993 | locus YHR027C, strain rpn1, stronger effect = lower value 0.994 and 1.01 | locus YHR030C, strain SLT2, stronger effect = lower value 0.99 and 0.987 and 0.97 | locus YHR079C, strain IRE1 (second series), stronger effect = lower value 0.996 | locus YHR079C, strain IRE1, stronger effect = lower value 0.99 and 0.969 | locus YHR094C, strain hxt1, stronger effect = lower value 0.985 | locus YHR129C, strain ARP1, stronger effect = lower value 0.99 | locus YHR142W, strain chs7, stronger effect = lower value 0.983 and 1 | locus YHR200W, strain rpn10, stronger effect = lower value 0.982 | locus YIL066C, strain RNR3, stronger effect = lower value 0.965 | locus YIL073C, strain SPO22, stronger effect = lower value 0.944 | locus YIL125W, strain kgd1, stronger effect = lower value 0.996 | locus YIR030C, strain dcg1, stronger effect = lower value 0.987 | locus YJL092W, strain hpr5, stronger effect = lower value 1.01 and 1 | locus YJL095W, strain BCK1 (second series), stronger effect = lower value 0.991 and 1.01 | locus YJL095W, strain BCK1, stronger effect = lower value 0.992 and 1.01 and 0.971 | locus YJL115W, strain asf1, stronger effect = lower value 1.01 | locus YJL129C, strain trk1, stronger effect = lower value 0.974 and 1 | locus YJL134W, strain LCB3, stronger effect = lower value 0.984 | locus YJL154C, strain vps35, stronger effect = lower value 1.01 | locus YJL164C, strain tpk1, stronger effect = lower value 1 and 0.973 | locus YJL166W, strain qcr8, stronger effect = lower value 1.02 and 1.01 | locus YJL168C, strain set2, stronger effect = lower value 0.995 | locus YJL187C, strain SWE1 (second series), stronger effect = lower value 0.998 | locus YJL187C, strain SWE1, stronger effect = lower value 1 and 0.99 | locus YJR043C, strain POL32, stronger effect = lower value 0.983 | locus YJR066W, strain TOR1, stronger effect = lower value 0.923 and 0.916
